Source: PubChem BioAssay (NCATS)
Records with an inconclusive call do not appear. The source made the active and inactive calls. Unless noted, calls come from the whole dose curve; as a rule, active = well fitted curve in the direction sought with a large enough effect; inconclusive = small, poorly fitted or top-dose-only effect, or another doubt; inactive = no such curve, though single readings can be large; an effect the other way counts as inactive or inconclusive.

Legend:
[1] = Primary qHTS for inhibitors of La Crosse Virus (LACV) - induced cell death in SH-SY5Y cells (AID 1508616); note: potency is the fitted concentration of half-maximal effect;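 for activity change: top concentration of the series differs between compounds; 0% = infected DMSO wells and 100% = uninfected DMSO wells; higher means more rescue of cells from virus-induced death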
How it was run: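 Rescue of virus-induced death was read as ATPLite luminescence after 6 days at 37C, scaled between DMSO wells with LACV and without virus. Cells were SH-SY5Y, 6000/well, infected at 0.01 MOI after compound addition.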

[2] = target: Calcium and integrin-binding protein 1 (Homo sapiens) (UniProt Q99828); test: Primary qHTS for Identification of Calcium Integrin Binding Protein 1 (CIB1) Competitor (AID 1508620);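 note: GST tagged CIB1 binding a fluorescein labelled alphaIIb integrin peptide tracer; top concentration of the series differs between compounds; % is set by controls: 0 for no effect and ±100 for the full control effect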
How it was run: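 Fluorescence polarization competition: CIB1-GST (1 uM final) preincubated with compound 15 min at room temperature, then FITC-labeled alphaIIb peptide (100 nM final) added for another 15 min. Polarization read at Ex 480/Em 540.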

[3] = target: Cytochrome P450 2C9 (Homo sapiens) (UniProt P11712); test: Cytochrome P450 family 2 subfamily C member 9 (CYP2C9) small molecule antagonists: luciferase biochemical (cell-free) qHTS assay (AID 1645842; active = well fitted curve in the direction sought with a large enough effect in the repeat runs; an effect the other way counts as inactive or inconclusive; note: nearly all actives have a fitted effect of over 55% in size; note: potency is the fitted concentration of half-maximal effect)
How it was run: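 P450-Glo CYP2C9 system: proluciferin substrate with enzyme in mix containing 0.4% BSA, 10 min at room temperature, then NADPH regeneration solution added and incubated 1 h at 37C. Detection reagent stopped reaction; luminescence read after 20 min as RLU.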

[4] = target: N-terminal Xaa-Pro-Lys N-methyltransferase 1 (Homo sapiens) (UniProt Q9BV86); test: Confirmatory qHTS for Inhibitors of N-terminal methyltransferase 1 (NTMT1): MTaseGlo Assay (AID 1645874); conditions: NTMT1 enzyme, MTase-Glo SAH luminescence; note: potency is the fitted concentration of half-maximal effect; nearly all actives have a fitted effect of over 65% in size
How it was run: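 Inhibition was derived from luminescence after SAH-to-ATP conversion, scaled between no-enzyme and DMSO wells, then fitted by 4-parameter Hill. Conditions: 125 nM NTMT1, 100 uM SAM, 1 uM SPKRIA, 30 min RT.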

[5] = target: Calcium and integrin-binding protein 1 (Homo sapiens) (UniProt Q99828); test: Validation qHTS for Identification of Calcium Integrin Binding protein 1 (CIB1) Competitor (AID 1508618); note: % is set by controls: 0 for no effect and ±100 for the full control effect
How it was run: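 Fluorescence polarization with 1 uM CIB1-GST and 100 nM FITC-alphaIIb peptide in HEPES pH 7.4, NaCl, 5 mM CaCl2, Tween20. Compounds at up to 114 uM final, preincubated with protein 15 min; read after 15 min more at RT.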

[6] = target: Papain (Carica papaya) (UniProt P00784); test: Primary qHTS assay for inhibitors of the protease papain (AID 1645873);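 note: papain turnover of Z-FR-AMC read as the AMC fluorescence gain over 10 min; series mostly up to about 50 µM; % is set by controls: 0 for no effect and ±100 for the full control effect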
[7] = Primary qHTS for small molecule stabilizers of the endoplasmic reticulum resident proteome: Secreted ER Calcium Modulated Protein (SERCaMP) assay (AID 1508630); note: potency is the fitted concentration of half-maximal effect
How it was run: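 The SH-SY5Y reporter protocol was run at 3 concentrations up to 38.3 uM (primary) or 11 concentrations (follow-up): 16 h compound, 100 nM thapsigargin for 4 h, then extracellular luciferase luminescence.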

[8] = Confirmatory qHTS for small molecule stabilizers of the endoplasmic reticulum resident proteome: Secreted ER Calcium Modulated Protein (SERCaMP) assay (AID 1508628); note: nearly all actives have a fitted effect of over 40% in size; note: potency is the fitted concentration of half-maximal effect
How it was run: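 Reporter secretion upon ER calcium depletion (100 nM thapsigargin, 4 h, 37C) is measured as medium luminescence with coelenterazine, after 16 h compound pretreatment of SH-SY5Y-GLuc-SERCaMP cells; primary at three concentrations up to 38.3 uM, follow-up at 11 (up to 76.6 uM).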

[9] = Cell Viability qHTS for small molecule stabilizers of the endoplasmic reticulum resident proteome (AID 1508629); conditions: cell viability counter-screen, 100 nM thapsigargin for final 4 h;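 note: human SH-SY5Y neuroblastoma cells carrying the GLuc-SERCaMP reporter; compound exposure about 46 h in total before the viability read; % is set by controls: 0 for no effect and ±100 for the full control effect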
[10] = target: Cytochrome P450 2D6 (Homo sapiens) (UniProt P10635); test: Cytochrome P450 family 2 subfamily D member 6 (CYP2D6) small molecule antagonists: luciferase biochemical (cell-free) qHTS assay (AID 1645840; active = well fitted curve in the direction sought with a large enough effect in the repeat runs; an effect the other way counts as inactive or inconclusive; note: nearly all actives have a fitted effect of over 55% in size; note: potency is the fitted concentration of half-maximal effect)
How it was run: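 P450-Glo CYP2D6 system: proluciferin substrate converted by enzyme to luciferin, read by luminescence proportional to activity. Enzyme-substrate mix with compound 10 min at room temperature, then NADPH regeneration 1 h before detection reagent.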

[11] = A High-Content qHTS Against Drug Library for the Identification of Small Molecules that Inhibit DYT1 Early Onset Primary Dystonia-Associated Cell Pathology (AID 1645839; calls by dose curve; note: series mostly up to about 46 µM)
How it was run: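 Induced EGFP-delE TorsinA cells are imaged after 48 h of compound treatment. Punctate fusion-protein distribution gives the %pathology value, while nuclei counts flag toxicity. Wild-type EGFP-hTOR1A cells define the normal pattern.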

[12] = Primary qHTS for inhibitors of nuclear receptor binding SET domain protein 2 (NSD2) in an isogenic RCH-ACV NSD2 p.E1099K mutant (9B) (AID 1645876); note: nearly all actives have a fitted effect of over 70% in size
[13] = Primary qHTS for inhibitors of nuclear receptor binding SET domain protein 2 (NSD2) in an RCH-ACV wild type WT cells (2C) (AID 1645877); note: nearly all actives have a fitted effect of over 70% in size
[14] = target: Rap guanine nucleotide exchange factor 3 (Homo sapiens) (UniProt O95398); test: Confirmatory qHTS for antagonist of cAMP-regulated guanine nucleotide exchange factor 3 (EPAC1) (AID 1645880);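 note: plate controls were DMSO only for no effect and full effect of the ATA control for full effect; nearly all actives have a fitted effect of over 55% in size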
How it was run: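 Released BODIPY-GDP fluoresces less than Rap1-bound BODIPY-GDP; the signal is followed at 480/540 nm at 5-min intervals over 30 min, after 5 min at room temperature. Reactions contain 100 nM EPAC1, 250 nM RAP1B-BODIPY-GDP and 50 uM GDP; results are normalized to ATA and DMSO.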

[15] = target: Rap guanine nucleotide exchange factor 3 (Homo sapiens) (UniProt O95398); test: Confirmatory qHTS for agonist of cAMP-regulated guanine nucleotide exchange factor 3 (EPAC1) (AID 1645881);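 note: EPAC1 catalysed release of BODIPY-GDP from Rap1B seen as fluorescence loss; 100% = effect of cAMP agonist control; nearly all actives have a fitted effect of over 75% in size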
[16] = target: Rap guanine nucleotide exchange factor 4 (Homo sapiens) (UniProt Q8WZA2); test: Confirmatory qHTS for agonist of cAMP-regulated guanine nucleotide exchange factor 4 (EPAC2) (AID 1645884);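 note: nucleotide exchange releases bodipy-GDP from Rap1 and this lowers its fluorescence; % is set by controls: 0 for no effect and ±100 for the full control effect; nearly all actives have a fitted effect of over 65% in size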
[17] = Counterscreen qHTS for small molecule stabilizers of the endoplasmic reticulum resident proteome: GLuc-NoTag assay (AID 1508627); note: potency is the fitted concentration of half-maximal effect
How it was run: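 Secreted GLuc lacking the SERCaMP modification is measured in SH-SY5Y cells exposed to compound for 19 h and then to thapsigargin (100 nM, 4 h) to deplete ER calcium; hits retested at 11 concentrations, up to 76.6 uM.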

Chain of Papain (Carica papaya) (P00784 whole entry, looked up): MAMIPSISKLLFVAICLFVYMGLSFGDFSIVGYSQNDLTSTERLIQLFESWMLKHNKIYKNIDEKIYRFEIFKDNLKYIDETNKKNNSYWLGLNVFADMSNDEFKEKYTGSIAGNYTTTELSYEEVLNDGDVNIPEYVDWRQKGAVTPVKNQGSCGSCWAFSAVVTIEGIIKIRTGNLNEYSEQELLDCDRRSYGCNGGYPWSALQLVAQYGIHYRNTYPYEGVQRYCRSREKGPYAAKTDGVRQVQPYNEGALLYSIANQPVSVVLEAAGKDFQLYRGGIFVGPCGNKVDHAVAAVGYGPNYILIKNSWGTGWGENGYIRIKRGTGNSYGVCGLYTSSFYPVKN
Chain of Cytochrome P450 2C9 (Homo sapiens) (P11712 whole entry, looked up): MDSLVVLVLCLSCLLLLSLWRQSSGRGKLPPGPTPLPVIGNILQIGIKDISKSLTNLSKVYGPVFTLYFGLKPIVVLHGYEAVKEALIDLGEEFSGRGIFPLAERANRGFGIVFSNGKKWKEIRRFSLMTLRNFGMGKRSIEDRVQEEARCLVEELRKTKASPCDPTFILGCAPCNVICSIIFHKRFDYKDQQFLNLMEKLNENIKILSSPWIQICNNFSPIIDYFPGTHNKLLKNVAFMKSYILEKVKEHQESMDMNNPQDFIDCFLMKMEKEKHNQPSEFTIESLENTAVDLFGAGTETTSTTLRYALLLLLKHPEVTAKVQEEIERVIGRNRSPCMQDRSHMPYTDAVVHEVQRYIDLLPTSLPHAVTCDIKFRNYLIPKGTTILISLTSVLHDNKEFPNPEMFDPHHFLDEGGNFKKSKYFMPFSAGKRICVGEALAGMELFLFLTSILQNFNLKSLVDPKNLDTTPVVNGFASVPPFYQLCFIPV
Chain of Calcium and integrin-binding protein 1 (Homo sapiens) (Q99828 whole entry, looked up): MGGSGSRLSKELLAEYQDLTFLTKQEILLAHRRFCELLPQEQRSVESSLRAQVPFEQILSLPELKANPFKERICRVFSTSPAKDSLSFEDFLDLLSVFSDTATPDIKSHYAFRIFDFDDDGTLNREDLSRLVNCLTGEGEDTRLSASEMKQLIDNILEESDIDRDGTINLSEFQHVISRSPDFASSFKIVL
Chain of Cytochrome P450 2D6 (Homo sapiens) (P10635 whole entry, looked up): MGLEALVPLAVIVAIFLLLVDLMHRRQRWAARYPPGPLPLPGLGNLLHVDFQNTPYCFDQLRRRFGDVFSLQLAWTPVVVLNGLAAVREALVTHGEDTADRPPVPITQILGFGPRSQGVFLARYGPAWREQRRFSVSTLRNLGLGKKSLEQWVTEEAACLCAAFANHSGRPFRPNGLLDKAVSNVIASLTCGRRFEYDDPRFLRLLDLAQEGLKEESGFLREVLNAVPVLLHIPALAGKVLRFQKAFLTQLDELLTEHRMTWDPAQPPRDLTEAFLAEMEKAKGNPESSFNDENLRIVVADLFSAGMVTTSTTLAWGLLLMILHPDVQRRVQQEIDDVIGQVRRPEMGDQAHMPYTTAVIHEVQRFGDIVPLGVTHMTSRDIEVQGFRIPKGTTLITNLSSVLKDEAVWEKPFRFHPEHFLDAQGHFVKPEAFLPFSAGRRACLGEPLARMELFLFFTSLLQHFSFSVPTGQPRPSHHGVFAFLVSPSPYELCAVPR
Chain of N-terminal Xaa-Pro-Lys N-methyltransferase 1 (Homo sapiens) (Q9BV86 whole entry, looked up): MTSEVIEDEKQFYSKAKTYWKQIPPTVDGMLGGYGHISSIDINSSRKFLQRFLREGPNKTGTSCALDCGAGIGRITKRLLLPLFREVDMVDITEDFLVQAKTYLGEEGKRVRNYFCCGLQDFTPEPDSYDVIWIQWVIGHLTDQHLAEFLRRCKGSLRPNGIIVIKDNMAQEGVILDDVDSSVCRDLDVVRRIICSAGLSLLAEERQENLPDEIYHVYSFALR
Chain of Rap guanine nucleotide exchange factor 3 (Homo sapiens) (O95398 whole entry, looked up): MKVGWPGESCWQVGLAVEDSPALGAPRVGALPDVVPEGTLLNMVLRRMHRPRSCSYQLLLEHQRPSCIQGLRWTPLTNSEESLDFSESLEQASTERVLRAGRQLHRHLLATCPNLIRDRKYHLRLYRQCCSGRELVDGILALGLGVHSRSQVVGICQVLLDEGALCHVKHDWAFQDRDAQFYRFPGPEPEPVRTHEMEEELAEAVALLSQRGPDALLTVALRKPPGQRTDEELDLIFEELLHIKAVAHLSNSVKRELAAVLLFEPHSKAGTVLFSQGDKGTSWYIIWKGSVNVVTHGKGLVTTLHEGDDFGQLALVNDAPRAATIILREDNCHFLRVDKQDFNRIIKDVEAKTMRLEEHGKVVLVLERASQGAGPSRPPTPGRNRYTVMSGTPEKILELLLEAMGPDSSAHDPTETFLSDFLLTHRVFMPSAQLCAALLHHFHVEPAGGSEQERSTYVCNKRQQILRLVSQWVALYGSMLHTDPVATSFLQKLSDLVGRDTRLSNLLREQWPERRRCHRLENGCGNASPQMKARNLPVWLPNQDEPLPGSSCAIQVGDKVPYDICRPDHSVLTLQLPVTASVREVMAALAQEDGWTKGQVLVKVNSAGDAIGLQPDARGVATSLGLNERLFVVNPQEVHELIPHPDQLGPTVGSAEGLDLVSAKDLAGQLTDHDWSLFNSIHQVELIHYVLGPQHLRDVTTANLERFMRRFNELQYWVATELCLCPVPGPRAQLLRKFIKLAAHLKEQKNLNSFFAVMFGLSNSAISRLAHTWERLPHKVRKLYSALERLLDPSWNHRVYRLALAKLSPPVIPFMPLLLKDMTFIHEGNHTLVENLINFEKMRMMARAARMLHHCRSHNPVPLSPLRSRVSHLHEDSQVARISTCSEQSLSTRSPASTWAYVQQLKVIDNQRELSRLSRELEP
Chain of Rap guanine nucleotide exchange factor 4 (Homo sapiens) (Q8WZA2 whole entry, looked up): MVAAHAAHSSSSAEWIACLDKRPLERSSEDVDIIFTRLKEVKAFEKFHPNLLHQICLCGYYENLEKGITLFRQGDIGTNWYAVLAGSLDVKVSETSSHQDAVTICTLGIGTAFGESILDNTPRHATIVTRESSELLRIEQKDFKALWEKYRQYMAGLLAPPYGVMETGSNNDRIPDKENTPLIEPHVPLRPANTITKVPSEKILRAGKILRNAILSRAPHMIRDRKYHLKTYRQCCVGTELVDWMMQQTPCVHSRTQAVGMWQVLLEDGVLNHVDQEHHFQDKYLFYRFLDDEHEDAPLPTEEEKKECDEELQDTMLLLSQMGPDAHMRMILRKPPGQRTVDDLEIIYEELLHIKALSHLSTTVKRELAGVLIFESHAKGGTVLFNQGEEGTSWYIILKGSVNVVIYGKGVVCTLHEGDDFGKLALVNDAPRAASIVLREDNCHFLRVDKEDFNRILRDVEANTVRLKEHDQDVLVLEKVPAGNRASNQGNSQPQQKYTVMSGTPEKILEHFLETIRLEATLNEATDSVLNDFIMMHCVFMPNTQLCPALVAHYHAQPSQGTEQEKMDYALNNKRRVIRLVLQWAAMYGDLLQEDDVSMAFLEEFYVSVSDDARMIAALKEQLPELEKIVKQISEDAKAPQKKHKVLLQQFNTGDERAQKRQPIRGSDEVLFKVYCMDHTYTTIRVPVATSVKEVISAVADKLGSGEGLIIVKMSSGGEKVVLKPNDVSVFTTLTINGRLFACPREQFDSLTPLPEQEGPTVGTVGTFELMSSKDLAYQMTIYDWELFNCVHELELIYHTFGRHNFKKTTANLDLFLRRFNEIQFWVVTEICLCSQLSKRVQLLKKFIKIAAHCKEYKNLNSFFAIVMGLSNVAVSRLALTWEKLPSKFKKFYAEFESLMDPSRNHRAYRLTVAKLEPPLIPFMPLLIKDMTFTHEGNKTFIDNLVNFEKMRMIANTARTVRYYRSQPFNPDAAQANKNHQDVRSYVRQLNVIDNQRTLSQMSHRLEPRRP

O=c1cc(-c2ccccc2)oc2ccccc12
active: Potency [3] 15.4 µM | Potency [4] 50.1 µM
inactive: Potency [1] | Potency [2]

Cc1cc2c(cc1Cl)N(C(=O)Nc1ccc(Oc3cccnc3C)nc1)CC2
inactive: Potency [1] | outcome [5] | Potency [6]

NC(N)=NC(=O)c1nc(Cl)c(N2CCCCCC2)nc1N
inactive: Potency [1] | outcome [5] | Potency [6]

NCCCS(=O)(=O)O
inactive: Potency [1] | outcome [5] | Potency [7] | Potency [6]

CN(C)c1ccc(N=NS(=O)(=O)O)cc1
active: Potency [10] 2.37 µM | Potency [3] 0.728 µM
inactive: Potency [1] | Potency [2] | Potency [8] | max response [9] 4.58%

O=C(O)c1cc(O)c(O)c(O)c1
inactive: Potency [1] | Potency [2] | Potency [11] | Potency [10] | Potency [3]

CC(C)(C)c1nnc(NS(=O)(=O)c2ccc(N)cc2)s1
inactive: Potency [1] | Potency [2] | Potency [7] | Potency [11] | Potency [10] | Potency [3] | Potency [12] | Potency [13]

CC(=O)SCC(CC(=O)c1ccc(C)cc1)C(=O)O (centres undefined)
inactive: Potency [1] | Potency [11] | Potency [10]

c1ccc2sc(SSc3nc4ccccc4s3)nc2c1
active: Potency [3] 9.52 µM
inactive: activity change [1] 7.43% [at 1.78 µM] | Potency [7] | Potency [11] | Potency [10]

COc1ccnc2c1CCCCC2S(=O)c1nc2ccccc2[nH]1 (centres undefined)
active: Potency [10] 0.347 µM | Potency [3] 9.77 µM
inactive: Potency [1] | Potency [7] | Potency [11] | Potency [12]

O=C(O)Cc1cccc(-c2cc(CCCCCCc3ccc(O[C@H]4O[C@H](CO)[C@@H](O)[C@H](O)[C@@H]4O)c(-c4cccc(CC(=O)O)c4)c3)ccc2O[C@H]2O[C@H](CO)[C@@H](O)[C@H](O)[C@@H]2O)c1
inactive: activity change [1] -19% [at 0.0343 µM] | activity change, negative = inhibition [7] -18.9% [at 0.478 µM] | % pathology change, negative = correction [11] -6.26% [at 0.369 µM] | activity change, negative = inhibition [10] -6.59% [at 0.91 µM] | activity change, negative = inhibition [3] 11.7% [at 0.91 µM] | activity change, negative = viability loss [12] 9.79% [at 0.588 µM] | outcome [13] inactive [at 0.588 µM]

CC(C(=O)O)c1ccc(C(=O)c2ccccc2)s1 (centres undefined)
inactive: Potency [1] | Potency [11] | Potency [10] | Potency [12]
active: Potency [3] 15.5 µM

CCCCCCOc1ccccc1C(N)=O
active: Potency [3] 8.71 µM
inactive: Potency [1] | Potency [7] | Potency [11]

Oc1ccccc1O
inactive: max response [9] -15.9% | Potency [6]
active: Potency [1] 2 µM | Potency [8] 7.08 µM | Potency [7] 25.1 µM

O=C(O)[C@@H]1C[C@H](C(=O)O)N1
inactive: Potency [1] | Potency [7]

O=C(O)c1ccccc1Nc1cccc(C(F)(F)F)c1
inactive: Potency [1] | Potency [7] | Potency [10] | Potency [3] | Potency [14] | Potency [15] | Potency [16]

C#CC1(O)CC[C@H]2[C@@H]3CCC4=CCCC[C@@H]4[C@H]3CC[C@@]21C (some centres undefined)
inactive: Potency [1] | Potency [7]
active: Potency [3] 1.74 µM

C/C(=N\O)c1ccc(OCC(=O)N2CCCCC2)cc1
inactive: Potency [1] | Potency [7] | Potency [11] | Potency [10] | Potency [3] | Potency [12]

CCCCN1CCC(n2c(=O)[nH]c3ccccc32)CC1
inactive: Potency [1] | Potency [7]

CN1CCc2ccccc2Cc2[nH]c3ccccc3c2CC1
inactive: Potency [1] | Potency [7] | Potency [6]

CNCC[C@H](Oc1ccc(C(F)(F)F)cc1)c1ccccc1
inactive: Potency [1] | Potency [8] | Potency [7] | Potency [6]

S=c1[nH]c2ccccc2s1
active: Potency [10] 29.1 µM | Potency [3] 15.9 µM
inactive: Potency [1] | Potency [7]

Cc1ccc2c(n1)Oc1ccc(C(C)C(=O)OCC(=O)N(C)C)cc1C2 (centres undefined)
inactive: Potency [1] | Potency [7] | Potency [11] | Potency [12] | Potency [13]

C#C[C@]1(O)CC[C@H]2[C@@H]3CCC4=Cc5oncc5CC4(C)[C@H]3CCC21C (some centres undefined)
inactive: Potency [1] | Potency [7] | Potency [6]

O=C(O)/C=C\C(=O)O
inactive: Potency [1] | Potency [11] | Potency [10] | Potency [3] | Potency [12] | Potency [13]

CC(C(=O)O)c1ccc2c(c1)[nH]c1ccc(Cl)cc12 (centres undefined)
inactive: Potency [1] | Potency [11] | Potency [10] | Potency [3] | Potency [12] | Potency [13]

O=Cc1ccc(O)c(O)c1O
inactive: Potency [1] | Potency [11] | Potency [10] | Potency [3]

N.N.N.N.N.N.N.N.N.N.N.N.N.N.O.O.[Ru+4].[Ru+5].[Ru+5]
active: Potency [17] 7.08 µM | Potency [8] 7.08 µM | Potency [4] 27.4 µM
inactive: Potency [1] | Potency [6]

C=C[C@H]1CN2CC[C@@H]1C[C@@H]2[C@@H](O)c1ccnc2ccc(OC)cc12
active: Potency [17] 3.98 µM | Potency [8] 31.6 µM
inactive: Potency [1]

O=C(c1cc(O)c(O)c([N+](=O)[O-])c1)c1ccccc1F
inactive: Potency [1] | Potency [7]

Nc1ccc(C(=O)O)c(O)c1
inactive: Potency [1] | Potency [11] | Potency [10] | Potency [3] | Potency [12] | Potency [13]
